Results on 25 compounds are retold here after ChEMBL document CHEMBL4296182, “CO-ADD screening of NIH NCI Diversity Set V”.

Assay [1] concerns Staphylococcus aureus. As to the kind of experiment: Antibacterial activity against Staphylococcus aureus MRSA ATCC 43300 (CO-ADD:GP_020); MIC in CAMBH media using NBS plates, by Resazurin F(560/590). The assay is classed as functional. Conditions: Concentration 20 uM, ASSAY_TEST Inhibition of Bacterial Growth, detection method Resazurin, Fluorescence (ex560/em590), MEDIA CAMHB, plate type 384well, CORNING #3640, time 18 hr. On the technique in general: Alamar Blue is a resazurin reagent that responds to reducing activity.

For assay [2], the system named is Acinetobacter baumannii. The assay can be described thus: Antibacterial activity against Acinetobacter baumannii ATCC 19606 (CO-ADD:GN_034); MIC in CAMBH media using NBS plates, by Resazurin F(560/590). The assay is classed as functional. The note with it: Concentration 20 uM, ASSAY_TEST Inhibition of Bacterial Growth, detection method Resazurin, Fluorescence (ex560/em590), MEDIA CAMHB, plate type 384well, CORNING #3640, time 18 hr.

In assay [3] the test system is Escherichia coli. The assay can be described thus: Antibacterial activity against Escherichia coli ATCC 25922 (CO-ADD:GN_001); MIC in CAMBH media using NBS plates, by Resazurin F(560/590). The assay is classed as functional. Conditions: Concentration 20 uM, ASSAY_TEST Inhibition of Bacterial Growth, detection method Resazurin, Fluorescence (ex560/em590), MEDIA CAMHB, plate type 384well, CORNING #3640, time 18 hr.

The test system of assay [4] is Klebsiella pneumoniae. The note with it: Concentration 20 uM; ASSAY_TEST Inhibition of Bacterial Growth; detection method Absorption (OD600); MEDIA CAMHB; plate type 384well; NBS; CORNING #3640; time 18 hr.
The subject of assay [5] is Candida albicans. The note with it: 20 µM.
Assay [6] relates to Cryptococcus neoformans. The note with it: Concentration 20 uM; ASSAY_TEST Inhibition of Fungal Growth; detection method Resazurin; Absorption (OD600-OD570); plate type 384well; NBS; CORNING #3640.

For part of these data: Potency and affinity values are given separately.

Regarding `CC12C(=O)N(c3nccs3)C(=O)C1(C)C1CCC2O1` (stereo not given), the Inhibition (commonly the relative decrease from the control value, in per cent) in assay [1] is 6.57%; in assay [2] it was 6.5%; in assay [3], 7.81%; in assay [4], 14.08%; in assay [5], 2.65%; in assay [6], -13.24%.
Take `C[C@H](CCC(=O)O)[C@H]1CC[C@@]2(C)[C@@H]3C(=O)C[C@H]4C(C)(C)[C@@H](O)CC[C@]4(C)[C@H]3C(=O)C[C@]12C`: the Inhibition is 2.14% in assay [1]; -2.92% in assay [2]; -3.17% in assay [3]; 11.41% in assay [4]; -2.24% in assay [5]; -2.42% in assay [6].
Consider `CN(C)c1ccc(/C=C/c2ccc3ccccc3n2)cc1`, for which the Inhibition was -2.51% in assay [1]; 5.82% in assay [2]; 5.25% in assay [3]; 10.87% in assay [4]; 5.63% in assay [5]; -14.32% in assay [6].
`COc1ccccc1/C=C(\C#N)C(=O)O`: the Inhibition in assay [1] is 12.51%; in assay [2], 1.75%; in assay [3] it was 5.31%; in assay [4], 6.46%; in assay [5], 6.96%; in assay [6], -7.1%.
In the case of `O=C(O)c1ccc2c(c1Sc1ccccc1)C(=O)c1ccccc1C2=O`, the Inhibition was -2.35% in assay [1]; 11.62% in assay [2]; -1.12% in assay [3]; 2.65% in assay [4]; 1.7% in assay [5]; -3.15% in assay [6].
With `O=C(NC1CCCCC1)c1cc2ccccc2cc1O`, the Inhibition in assay [1] was 11.46%; in assay [2], 7.31%; in assay [3] it was 4.75%; in assay [4], 14.67%; in assay [5], 0.86%; in assay [6], -3.07%.
As to `C=CCN1CCN(c2ccncc2S(=O)(=O)N2CCN(C)CC2)CC1`, the Inhibition in assay [1] is 11.93%; in assay [2] it was 5.76%; in assay [3], 5.47%; in assay [4], 7.93%; in assay [5] it was -0.33%; in assay [6], -11.5%.
As for `Nc1ccc(S(=O)(=O)NCC2CCCCO2)cc1` (stereo not given), the Inhibition in assay [1] is 11.97%; in assay [2] it was 6.11%; in assay [3] it was 1.65%; in assay [4], 16.22%; in assay [5] it was 0.19%; in assay [6], -11.32%.
Regarding `CCOC(=O)N1CCN(Cc2c(O)ccc3ccccc23)CC1`, the Inhibition in assay [1] is 1.46%; in assay [2], -8.59%; in assay [3], 8.73%; in assay [4], 12.37%; in assay [5], 3.24%; in assay [6], -5.96%.
Consider `CN(C)C(=S)/N=c1\ssc(=S)n1Cc1ccco1`, for which the Inhibition in assay [1] was found to be 13.2%; in assay [2] it was 6.63%; in assay [3], 0.6%; in assay [4], 0.81%; in assay [5] it was 2.24%; in assay [6], 5.1%.
With `Cc1cccc(Nc2sc(C(=O)c3cc4cc(Cl)ccc4o3)c(N)c2C#N)c1`, the Inhibition is 1.46% in assay [1]; -13.03% in assay [2]; 6.28% in assay [3]; 5.96% in assay [4]; 0.06% in assay [5]; 37.64% in assay [6].
In the case of `c1ccc(-c2nnc(-c3ccccn3)[nH]2)nc1`, the Inhibition was 12.66% in assay [1]; 11.56% in assay [2]; -1.7% in assay [3]; 7.68% in assay [4]; 4.71% in assay [5]; -5.04% in assay [6].
For the compound `CCOC(=O)/C=C/c1ccc(C(=O)OCC)[nH]1`, the Inhibition stood at 42.73% in assay [1]; 10.2% in assay [2]; 20.38% in assay [3]; 8.24% in assay [4]; 7.12% in assay [5]; 8.93% in assay [6].
In the case of `O=S1(=O)CSCS(=O)(=O)C1`, the Inhibition in assay [1] was -12.69%; in assay [2], -2.62%; in assay [3], -18.14%; in assay [4], 0.72%; in assay [5] it was 5.55%; in assay [6], 27.89%.
Regarding `Cc1oc2c(c(C)nn2-c2ccccc2)c(=O)c1Cl`, the Inhibition in assay [1] is -0.13%; in assay [2], -6.85%; in assay [3], 7.16%; in assay [4], 9.65%; in assay [5] it was 14.3%; in assay [6], 35.87%.
As to `c1ccc2sc(SCSc3nc4ccccc4s3)nc2c1`, the Inhibition was -0.38% in assay [1]; -17.15% in assay [2]; 3.51% in assay [3]; 4.08% in assay [4]; 12.5% in assay [5]; -13.87% in assay [6].
Take `O=C(NC(=S)Nc1cc(Cl)ccc1O)c1cccc(Br)c1`: the Inhibition in assay [1] was 15.1%; in assay [2], 1.75%; in assay [3], -0.44%; in assay [4], 14.73%; in assay [5], -2.09%; in assay [6], -0.86%.
As for `CSc1ccc(NC(=O)Nc2cc(C)ccn2)cc1`, the Inhibition in assay [1] was 4.66%; in assay [2], -16.85%; in assay [3] it was 9.5%; in assay [4], 13.34%; in assay [5], 0.13%; in assay [6], -8.58%.
Take `O=C1OCC/C1=C\OCCCO/C=C1\CCOC1=O`: the Inhibition in assay [1] is -12.85%; in assay [2], -4.57%; in assay [3], -5.06%; in assay [4] it was 8.79%; in assay [5] it was -0.38%; in assay [6] it was -11.43%.
For the compound `Cc1cc(NC(=O)Nc2cccc3ccccc23)no1`, the Inhibition is -11.32% in assay [1]; -7.4% in assay [2]; 9.22% in assay [3]; -0.15% in assay [4]; 8.31% in assay [5]; -12.19% in assay [6].
`Cn1c(=O)c2nc(CCCc3ccc([N+](=O)[O-])cc3)[nH]c2n(C)c1=O`: the Inhibition was 7.08% in assay [1]; -13.97% in assay [2]; 3.35% in assay [3]; 12.88% in assay [4]; 0.38% in assay [5]; -9.63% in assay [6].
In the case of `CCCCSc1cc(C)nc(N)n1`, the Inhibition is 19.18% in assay [1]; -7.66% in assay [2]; 11.54% in assay [3]; 4.75% in assay [4]; 1.09% in assay [5]; -5.9% in assay [6].
On to `Oc1cc(CNC2CCCCC2)c(O)cc1CNC1CCCCC1`, for which the Inhibition in assay [1] is 1.43%; in assay [2], -9.92%; in assay [3], 2.36%; in assay [4], 11.38%; in assay [5], 5.97%; in assay [6] it was -6.29%.
Take `COC1C(=O)CCC2(CO2)C1(O)C1(C)OC1CC=C(C)C` (stereo not given): the Inhibition in assay [1] is -15.99%; in assay [2], -18.89%; in assay [3], 14.59%; in assay [4] it was 5.17%; in assay [5] it was 9.99%; in assay [6], -9.09%.
As for `CC(=O)[C@@]1(O)[C@H](C)C[C@H]2[C@@H]3C=C(C)C4=Cc5c(cnn5-c5ccccc5)C[C@]4(C)[C@H]3[C@@H](O)C[C@@]21C`, the Inhibition in assay [1] is 3.25%; in assay [2], -8.97%; in assay [3] it was 7.95%; in assay [4] it was 0.96%; in assay [5] it was 4.25%; in assay [6] it was -3.62%.
